GLP1R inv ag = GLP-1 receptor (human) inverse agonism; HEK293 GLP-1R CRE-luciferase, luminescence, 24 h; GLP-1R form is constitutively active; P43220; AID 624417; actives 1.6% (n = 410,000); Potency, µM (series often up to 38.3 µM), without a hit: at the highest dose activity change, negative = inhibition, most hits filed as inhibitors; note: % is set by controls: 0 for no effect and ±100 for the full control effect; nearly all actives have a fitted effect of over 55% in size
Target sequence (P43220 whole entry, looked up): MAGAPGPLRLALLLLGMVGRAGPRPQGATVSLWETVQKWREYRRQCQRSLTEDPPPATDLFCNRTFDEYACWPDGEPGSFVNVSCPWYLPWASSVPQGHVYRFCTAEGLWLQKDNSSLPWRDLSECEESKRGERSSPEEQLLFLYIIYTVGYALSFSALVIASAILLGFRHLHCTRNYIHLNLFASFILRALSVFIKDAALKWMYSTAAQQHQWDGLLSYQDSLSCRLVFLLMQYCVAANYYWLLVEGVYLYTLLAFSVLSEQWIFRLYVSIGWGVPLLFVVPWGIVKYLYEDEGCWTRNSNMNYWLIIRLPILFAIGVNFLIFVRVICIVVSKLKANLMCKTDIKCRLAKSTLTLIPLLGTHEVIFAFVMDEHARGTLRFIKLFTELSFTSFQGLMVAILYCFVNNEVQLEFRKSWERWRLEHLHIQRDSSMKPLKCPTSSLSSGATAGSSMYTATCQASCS
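Inverse agonism was detected as reduced cAMP-driven luciferase luminescence after 24 h compound treatment. The cells were HEK293 clones expressing constitutively active human GLP-1R with the reporter. Reporter-only and GPR119 cell lines served as counterscreen controls.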
HEK293 tox = cytotoxic in the GLP-1 receptor inverse agonist counter-screen | HEK293 cAMP-luciferase reporter cells, luminescence, 24 h | Potency, µM (titrated, usually from 38.3 µM), for inactives: at the top dose activity change, negative = inhibition, actives largely listed as inhibitors | actives 0.13% (n = 410,000);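 note: loss of luciferase light is scored as toxicity; % is set by controls: 0 for no effect and ±100 for the full control effect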
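Quantitative HTS format, 1536 wells, 200 cells/uL seeded. Compounds: 23 nL, 24 h, 37 °C. Detection: luciferase reagent, luminescence at 12 min RT; decreased signal taken as cytotoxic.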
GLP1R ag = GLP-1 receptor (human) agonism. P43220. Potency, µM (doses to about 45.6 µM), for inactives: at the highest dose activation, usual class: activators. HEK293 GLP-1R CRE-luciferase, luminescence, 4-6 h; cells express a hypersensitive GLP-1R form. AID 624172. actives 0.007% (n = 380,000); note: % of control where 0% means no effect
Numbers without * were called inactive; ? = inconclusive; . = not tested or not shown; [ ] = remark or other dose. An excerpt weighted towards active compounds, which were near 1.7% of everything screened. Calls come from the whole dose curve; as a rule, active = well fitted curve in the direction sought with a large enough effect; inconclusive = small, poorly fitted or top-dose-only effect, or another doubt; inactive = no such curve, though single readings can be large; an effect the other way counts as inactive or inconclusive. Potency is the fitted concentration of half-maximal effect.

SMILES	GLP1R inv ag	HEK293 tox	GLP1R ag
Cc1cc(C(=O)CSc2nc(N)cc(N)n2)c(C)n1CCc1ccc(F)cc1	5.6µM*	-25%	2%
CC(C)NCC#CCOc1ccc(Cl)cc1	?	7%	-5%
Cc1ccccc1C(=O)Nc1nnc(S(=O)(=O)N2c3ccccc3CC2C)s1 (stereo not given)	11µM*	-3%	.
O=C(CSc1nnc(NC(=O)c2ccccc2)s1)NC1CCCC1	10%	-2%	0%
CCN(C(=O)CSc1nc(-c2ccccc2)no1)c1cccc(C)c1	1.3µM*	-22%	.
CC(C)(C)OC(=O)N1CCC2(CC1)Oc1ccc(F)cc1C(=O)C21CC(c2ccccc2)=NO1 (stereo not given)	11µM*	6%	7%
CC(C)=CCC/C(C)=C/CNC(=O)C[C@H]1C[C@H](C(=O)N2CCCCC2)[C@@]2(C)c3[nH]c4cc(-c5ccco5)ccc4c3CCN2C1=O	?	-1%	2%
Cc1cccc(C)c1OCc1cc(C(=O)NCC2CCCCC2)no1	6%	13%	4%
CC(C)Nc1cc(C(F)(F)F)nc(-c2ccccn2)n1	-15%	?	-7%
C=CCNC(=O)CSc1nnc(-c2cccc(S(=O)(=O)N3CCOCC3)c2)o1	4%	4%	4%
COc1ccc(C2(c3ccc(OC)cc3)NC(=O)N(CC(=O)N(C)C3CCC(C)CC3)C2=O)cc1 (stereo not given)	?	-11%	-7%
CCc1ccc2nc(N(CCCN(C)C)C(=O)c3ccc(S(=O)(=O)N4CCCC4)cc3)sc2c1	?	-20%	15%
CC(=O)c1ccc2c(c1)N(Cc1ccc3ccccc3c1)C(=O)C(C)S2 (stereo not given)	?	-16%	6%
CSc1cccc(-n2nnc(-c3nsc(NC(=O)c4cccs4)n3)c2C)c1	5%	-6%	.
COc1ccc(CCNC(=O)CCCCn2c(=O)c3ccccc3n(Cc3cc(C)ccc3C)c2=O)cc1OC	15%	1%	-1%
Clc1cccc(-c2nc(NCCN3CCOCC3)c3ccccc3n2)c1	7.1µM*	-19%	17%
CCc1cccc(C)c1NC(=O)c1nc2ccccc2nc1N1CCCCC1	-5%	2%	.
Cn1ccc2c(OCC(=O)Nc3cc(C(F)(F)F)ccc3Cl)cccc2c1=O	3%	0%	.
CCCCC(=O)Nc1ccccc1C(=O)OCc1cc(=O)n2nc(C3CCCCC3)sc2n1	?	-7%	.
CCC1=Nc2cc(C(=O)NCc3cccnc3)ccc2Sc2ccc(C)cc21	1.8µM*	?	17%
CCCCC(=O)N(C)c1c(CC)nc2c(OCc3ccccc3C)cccn12	11µM*	6%	9%
CC(C)c1ccc(NC(=O)C(c2ccccc2)N(C)C(=O)CCc2c[nH]c3ccccc23)cc1 (stereo not given)	10µM*	-2%	-1%
NNc1nc2ccccc2nc1C(F)(F)F	-6%	-3%	0%
O=C(CNC(=S)N(Cc1ccccc1)Cc1ccccc1F)NCc1ccccc1	-6%[0.307 µM]	10%[0.307 µM]	10%
Cc1ccc(NC(=O)c2cc(S(=O)(=O)N3CCOCC3)cn2C)cc1F	-2%	2%	-2%
SMILES	GLP1R inv ag	HEK293 tox	GLP1R ag
COc1ccc(CNc2oc(COc3ccccc3)nc2C#N)cc1	10µM*	9%	1%
COc1ccc(-n2c(C)c(C)c3c(NCCCN(C)C)ncnc32)cc1	?	-5%	13%
O=C1Nc2ccc(Br)cc2/C1=C/C1CC=CCC1 (stereo not given)	4.5µM*	-27%	-5%
COc1cc(/C=C/C(=O)c2ccc3c(c2)OCO3)cc(Cl)c1O	11µM*	391%	9%
OCC1OC(n2ccc3c2ncn2ncnc32)C(O)C1O (stereo not given)	7.9µM*	-24%	-7%
CN(Cc1ccccc1)C(=O)C(=O)c1ccccc1	-10%	7%	.
Cc1[nH]c2ccccc2c1/C=N/NC(=O)c1cccc([N+](=O)[O-])c1	-30%	21%	6%
Cn1c(=O)c2c(SCC(=O)Nc3ccc(F)cc3F)nc(C3CCCC3)nc2n(C)c1=O	11%	18%	.
